Reference: the supplement of paper PMC10849652
Of roughly 8,800 targets only a part is listed; those with a hit were picked by preference. About 0.5% of all pairs of compound and target were hits.

Experiments:
Experiment in all cases: log2 fold change, soluble protein after heating vs DMSO (PISA); higher = thermal stabilisation; K562 lysate, 10 uM; active = over 0.2 and 3.5 SD of the protein, either way, in both replicates (recomputed)
erlotinib = compound: C#Cc1cccc(Nc2ncnc3cc(OCCOC)c(OCCOC)cc23)c1 [erlotinib]
Summary of the method: (§1)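 Pellets of K562 cells were dounce-homogenised in PBS pH 7.4 with 1 mM MgCl2, and the crude extract was held at 1 mg/mL protein for a 30 min treatment with 10 μM compound. Aliquots were heated for 3 min over 48°C-58°C and pooled before NP-40 was added to 0.5% at 4°C. The supernatant from 21,000xg for 90 min was quantified by TMTpro 16plex LC-MS/MS with channel sums equalised. Values are reported from duplicates as log-two fold change in thermal stability relative to solvent controls.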

[1] = compound: C/C(=N\NC(=O)C1=CC(=CC=C1)S(=O)(=O)N2CCOCC2)/C3=C(C=CC(=C3)Cl)O
Summary of the method: as §1

[2] = compound: C1=CC(=CC=C1C2=NC3=C(N2)C=C(C=C3)C(=O)N)OC4=CC=C(C=C4)Cl
Summary of the method: as §1

[3] = compound: C1=CC2=C(C=CC(=C2)/C=C\3/C(=O)NC(=NCC4=CC=CS4)S3)N=C1
Summary of the method: as §1

[4] = compound: C1=CC2=NC=CN=C2C=C1/C=C/3\C(=O)NC(=O)S3
Summary of the method: as §1

[5] = compound: C1=CC=C(C=C1)C2=NC(=C(N2)C3=CC=NC=C3)C4=CC(=C(C=C4)Cl)O
Summary of the method: as §1

[6] = compound: C1=CC=C2C(=C1)C3=NNC4=CC=CC(=C43)C2=O
Summary of the method: as §1

[7] = compound: C1CCN(C1)C(=O)NC2=CC=CC(=C2)NC3=NC=C(C(=N3)NCCC4=CN=CN4)Br
Summary of the method: as §1

[8] = compound: C1CN(CCC1(CC2=CC=C(C=C2)Cl)N)C3=NC=NC4=C3C=CN4
Summary of the method: as §1

IRAK-1-4 Inhibitor I = compound: C1COCCN1CCN2C3=CC=CC=C3N=C2NC(=O)C4=CC(=CC=C4)[N+](=O)[O-] [IRAK-1-4 Inhibitor I]
Summary of the method: as §1

Measured: log2 fold change

STAT2 (UniProt P52630)
UniProt P52630, sequence (P52630 whole entry, looked up): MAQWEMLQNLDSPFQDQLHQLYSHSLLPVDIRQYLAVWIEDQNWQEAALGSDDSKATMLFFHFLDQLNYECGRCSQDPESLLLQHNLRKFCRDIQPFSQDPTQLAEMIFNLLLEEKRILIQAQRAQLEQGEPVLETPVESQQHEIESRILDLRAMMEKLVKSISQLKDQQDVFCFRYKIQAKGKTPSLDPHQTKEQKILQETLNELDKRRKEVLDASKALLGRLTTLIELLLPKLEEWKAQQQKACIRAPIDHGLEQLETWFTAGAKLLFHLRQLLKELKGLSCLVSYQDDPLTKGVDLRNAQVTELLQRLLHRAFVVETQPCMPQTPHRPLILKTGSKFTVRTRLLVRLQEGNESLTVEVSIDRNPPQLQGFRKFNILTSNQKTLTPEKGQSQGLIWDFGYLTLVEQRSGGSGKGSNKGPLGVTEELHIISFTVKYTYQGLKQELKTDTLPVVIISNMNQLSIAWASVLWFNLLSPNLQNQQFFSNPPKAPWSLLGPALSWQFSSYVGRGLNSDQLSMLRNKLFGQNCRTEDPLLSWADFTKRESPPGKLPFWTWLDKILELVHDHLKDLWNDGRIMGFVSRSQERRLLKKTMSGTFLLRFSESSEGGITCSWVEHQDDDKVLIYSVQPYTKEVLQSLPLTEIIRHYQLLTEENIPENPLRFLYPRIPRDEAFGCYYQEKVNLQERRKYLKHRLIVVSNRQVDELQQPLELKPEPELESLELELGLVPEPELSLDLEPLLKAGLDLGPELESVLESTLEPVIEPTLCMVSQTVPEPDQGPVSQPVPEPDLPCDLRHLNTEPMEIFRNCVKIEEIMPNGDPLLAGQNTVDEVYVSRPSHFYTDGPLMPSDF
inactive: erlotinib -0.009 | [1] 0.033 | [2] -0.102 | [3] -0.01 | [4] 0.034 | [5] 0.003 | [6] -0.032 | [7] 0.002 | [8] 0.018 | IRAK-1-4 Inhibitor I -0.018

SLC11A2 isoform 3 (UniProt P49281)
UniProt P49281, sequence (P49281 whole entry, looked up): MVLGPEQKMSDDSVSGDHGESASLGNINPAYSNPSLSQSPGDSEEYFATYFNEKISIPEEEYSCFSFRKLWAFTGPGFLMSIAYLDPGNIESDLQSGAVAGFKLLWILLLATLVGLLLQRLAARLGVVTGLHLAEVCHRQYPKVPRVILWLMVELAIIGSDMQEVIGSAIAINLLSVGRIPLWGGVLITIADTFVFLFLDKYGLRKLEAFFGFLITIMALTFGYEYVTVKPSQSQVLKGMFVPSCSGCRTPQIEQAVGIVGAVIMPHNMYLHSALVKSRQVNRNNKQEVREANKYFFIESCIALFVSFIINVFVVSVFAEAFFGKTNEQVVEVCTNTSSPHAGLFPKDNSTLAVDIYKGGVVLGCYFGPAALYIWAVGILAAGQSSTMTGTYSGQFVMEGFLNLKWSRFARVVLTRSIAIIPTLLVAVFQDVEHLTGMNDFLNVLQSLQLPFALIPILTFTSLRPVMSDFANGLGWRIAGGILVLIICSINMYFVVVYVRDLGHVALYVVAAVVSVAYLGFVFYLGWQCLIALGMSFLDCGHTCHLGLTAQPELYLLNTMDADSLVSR
inactive: erlotinib -0.005 | [1] -0.041 | [2] -0.009 | [3] -0.013 | [4] 0 | [5] 0.011 | [6] 0.046 | [7] -0.004 | [8] 0.026 | IRAK-1-4 Inhibitor I 0.024

TANK (UniProt Q92844)
inactive: erlotinib 0 | [1] -0.089 | [2] -0.015 | [3] -0.069 | [4] 0.003 | [5] 0.025 | [6] 0.089 | [7] 0.082 | [8] 0 | IRAK-1-4 Inhibitor I 0.028

SH3BGRL2 (UniProt Q9UJC5)
UniProt Q9UJC5, sequence (Q9UJC5 whole entry, looked up): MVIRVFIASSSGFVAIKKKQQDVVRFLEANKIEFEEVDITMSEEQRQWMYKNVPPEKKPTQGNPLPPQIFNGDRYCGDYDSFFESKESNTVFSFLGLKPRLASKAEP
inactive: erlotinib 0.007 | [1] -0.109 | [2] 0.035 | [3] 0.045 | [4] -0.049 | [5] 0.01 | [6] 0.018 | [7] -0.087 | [8] 0.034 | IRAK-1-4 Inhibitor I 0.007

SMAP2 (UniProt Q8WU79)
inactive: erlotinib -0.009 | [1] -0.018 | [2] 0.073 | [3] 0 | [4] 0.023 | [5] -0.2 | [6] 0.015 | [7] 0.037 | [8] 0.023 | IRAK-1-4 Inhibitor I 0.044

SLC38A10 (UniProt Q9HBR0)
inactive: erlotinib 0.007 | [1] -0.128 | [2] -0.006 | [3] -0.065 | [4] -0.009 | [5] 0.02 | [6] -0.127 | [7] 0 | [8] 0.016 | IRAK-1-4 Inhibitor I 0.047

SOAT1 (UniProt P35610)
UniProt P35610, sequence (P35610 whole entry, looked up): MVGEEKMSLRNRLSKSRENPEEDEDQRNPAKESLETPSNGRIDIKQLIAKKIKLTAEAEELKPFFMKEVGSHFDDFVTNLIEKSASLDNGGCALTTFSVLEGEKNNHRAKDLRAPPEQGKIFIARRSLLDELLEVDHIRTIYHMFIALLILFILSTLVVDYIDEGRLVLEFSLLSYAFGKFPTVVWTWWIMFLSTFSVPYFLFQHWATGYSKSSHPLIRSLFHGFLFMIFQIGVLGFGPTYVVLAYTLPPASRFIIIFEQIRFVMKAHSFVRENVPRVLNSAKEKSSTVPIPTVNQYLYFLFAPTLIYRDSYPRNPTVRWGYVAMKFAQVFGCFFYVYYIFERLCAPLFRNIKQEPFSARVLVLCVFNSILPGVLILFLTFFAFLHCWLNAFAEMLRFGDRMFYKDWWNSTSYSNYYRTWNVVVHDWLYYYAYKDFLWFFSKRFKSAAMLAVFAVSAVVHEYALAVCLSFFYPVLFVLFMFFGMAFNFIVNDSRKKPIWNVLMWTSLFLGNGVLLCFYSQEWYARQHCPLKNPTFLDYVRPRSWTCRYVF
inactive: erlotinib 0.06 | [1] -0.007 | [2] -0.042 | [3] 0 | [4] -0.048 | [5] 0.056 | [6] -0.058 | [7] -0.056 | [8] -0.019 | IRAK-1-4 Inhibitor I 0

SULT1A1 (UniProt P50225)
UniProt P50225, sequence (P50225 whole entry, looked up): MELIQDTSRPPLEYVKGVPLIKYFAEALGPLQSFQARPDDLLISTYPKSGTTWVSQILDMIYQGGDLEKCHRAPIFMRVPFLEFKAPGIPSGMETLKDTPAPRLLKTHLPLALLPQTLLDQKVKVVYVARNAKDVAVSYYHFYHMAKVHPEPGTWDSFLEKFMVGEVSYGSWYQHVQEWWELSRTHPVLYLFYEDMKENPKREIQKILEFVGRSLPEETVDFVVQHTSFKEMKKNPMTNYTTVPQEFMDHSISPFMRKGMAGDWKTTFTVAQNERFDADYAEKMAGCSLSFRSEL
inactive: erlotinib -0.045 | [1] 0.08 | [2] -0.014 | [3] 0.069 | [4] 0.048 | [5] -0.011 | [6] -0.061 | [7] -0.026 | [8] 0.018 | IRAK-1-4 Inhibitor I -0.04

SLC19A1 (UniProt P41440)
inactive: erlotinib -0.032 | [1] -0.024 | [2] 0.049 | [3] -0.04 | [4] -0.025 | [5] -0.001 | [6] -0.017 | [7] -0.023 | [8] 0.023 | IRAK-1-4 Inhibitor I 0.033

SMTN isoform 6 (UniProt P53814)
UniProt P53814, sequence (P53814 whole entry, looked up): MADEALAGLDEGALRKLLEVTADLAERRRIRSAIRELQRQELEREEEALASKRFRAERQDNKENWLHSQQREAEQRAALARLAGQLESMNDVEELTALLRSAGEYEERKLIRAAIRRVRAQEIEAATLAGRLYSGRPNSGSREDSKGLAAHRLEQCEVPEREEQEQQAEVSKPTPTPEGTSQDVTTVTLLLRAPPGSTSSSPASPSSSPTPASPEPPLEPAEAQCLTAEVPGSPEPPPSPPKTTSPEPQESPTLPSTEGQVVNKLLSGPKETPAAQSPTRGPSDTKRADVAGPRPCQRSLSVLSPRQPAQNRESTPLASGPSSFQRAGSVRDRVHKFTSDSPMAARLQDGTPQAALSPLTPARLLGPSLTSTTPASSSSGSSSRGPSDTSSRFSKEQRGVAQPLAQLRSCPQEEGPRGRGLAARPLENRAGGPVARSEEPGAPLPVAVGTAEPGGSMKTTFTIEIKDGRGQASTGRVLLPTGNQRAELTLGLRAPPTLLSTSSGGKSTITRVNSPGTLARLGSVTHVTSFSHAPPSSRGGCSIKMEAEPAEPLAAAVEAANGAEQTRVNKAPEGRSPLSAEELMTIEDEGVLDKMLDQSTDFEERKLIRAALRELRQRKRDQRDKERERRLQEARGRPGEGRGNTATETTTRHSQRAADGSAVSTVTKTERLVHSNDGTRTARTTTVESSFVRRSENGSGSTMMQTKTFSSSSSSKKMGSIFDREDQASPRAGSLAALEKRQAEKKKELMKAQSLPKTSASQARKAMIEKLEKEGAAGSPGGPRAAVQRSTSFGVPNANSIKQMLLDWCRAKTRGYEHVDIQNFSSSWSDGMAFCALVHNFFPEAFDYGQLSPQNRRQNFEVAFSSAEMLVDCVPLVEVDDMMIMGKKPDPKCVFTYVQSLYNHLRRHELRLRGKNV
inactive: erlotinib -0.033 | [1] 0.081 | [2] -0.01 | [3] 0.035 | [4] 0.006 | [5] 0.021 | [6] 0.005 | [7] -0.018 | [8] 0.015 | IRAK-1-4 Inhibitor I 0.058

SLC38A1 (UniProt Q9H2H9)
inactive: erlotinib -0.01 | [1] -0.029 | [2] 0.056 | [3] 0.007 | [4] 0.01 | [5] 0.039 | [6] -0.061 | [7] -0.027 | [8] 0.026 | IRAK-1-4 Inhibitor I 0.053

SNUPN (UniProt O95149)
UniProt O95149, sequence (O95149 whole entry, looked up): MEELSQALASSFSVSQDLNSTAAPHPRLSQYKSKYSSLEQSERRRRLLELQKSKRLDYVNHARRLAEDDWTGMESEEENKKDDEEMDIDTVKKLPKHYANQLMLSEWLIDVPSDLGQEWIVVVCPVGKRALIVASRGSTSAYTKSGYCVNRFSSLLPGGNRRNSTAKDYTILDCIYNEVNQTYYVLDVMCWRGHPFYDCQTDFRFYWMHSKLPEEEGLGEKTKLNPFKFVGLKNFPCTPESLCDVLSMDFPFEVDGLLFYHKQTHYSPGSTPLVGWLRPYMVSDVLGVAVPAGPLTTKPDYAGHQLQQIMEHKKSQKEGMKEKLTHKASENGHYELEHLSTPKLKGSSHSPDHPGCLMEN
inactive: erlotinib -0.048 | [1] -0.116 | [2] 0.3 | [3] 0.024 | [4] 0.035 | [5] 0.069 | [6] 0.009 | [7] 0.02 | [8] -0.039 | IRAK-1-4 Inhibitor I -0.001

SMG1 (UniProt Q96Q15)
inactive: erlotinib -0.004 | [1] -0.031 | [2] -0.046 | [3] 0.009 | [4] 0.029 | [5] -0.022 | [6] -0.072 | [7] -0.036 | [8] 0.024 | IRAK-1-4 Inhibitor I -0.008

SLU7 (UniProt O95391)
UniProt O95391, sequence (O95391 whole entry, looked up): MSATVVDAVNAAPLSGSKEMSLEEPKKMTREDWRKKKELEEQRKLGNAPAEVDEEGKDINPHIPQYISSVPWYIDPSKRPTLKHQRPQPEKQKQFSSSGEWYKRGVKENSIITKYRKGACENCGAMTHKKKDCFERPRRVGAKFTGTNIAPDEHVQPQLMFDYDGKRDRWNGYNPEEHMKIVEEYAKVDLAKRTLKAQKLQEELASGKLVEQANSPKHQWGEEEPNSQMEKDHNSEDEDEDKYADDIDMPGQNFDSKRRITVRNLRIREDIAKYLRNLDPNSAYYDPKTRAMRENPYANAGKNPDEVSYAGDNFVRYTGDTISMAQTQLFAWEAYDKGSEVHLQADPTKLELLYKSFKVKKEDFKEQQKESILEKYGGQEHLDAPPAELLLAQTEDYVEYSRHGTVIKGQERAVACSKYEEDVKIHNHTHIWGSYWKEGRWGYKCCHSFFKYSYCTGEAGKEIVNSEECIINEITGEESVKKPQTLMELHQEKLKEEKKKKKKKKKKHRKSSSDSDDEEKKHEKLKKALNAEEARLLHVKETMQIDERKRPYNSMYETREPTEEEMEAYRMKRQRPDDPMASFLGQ
inactive: erlotinib -0.02 | [1] -0.086 | [2] -0.021 | [3] 0.09 | [4] -0.026 | [5] 0.021 | [6] 0.036 | [7] -0.096 | [8] -0.041 | IRAK-1-4 Inhibitor I -0.07

SHKBP1 (UniProt Q8TBC3)
UniProt Q8TBC3, sequence (Q8TBC3 whole entry, looked up): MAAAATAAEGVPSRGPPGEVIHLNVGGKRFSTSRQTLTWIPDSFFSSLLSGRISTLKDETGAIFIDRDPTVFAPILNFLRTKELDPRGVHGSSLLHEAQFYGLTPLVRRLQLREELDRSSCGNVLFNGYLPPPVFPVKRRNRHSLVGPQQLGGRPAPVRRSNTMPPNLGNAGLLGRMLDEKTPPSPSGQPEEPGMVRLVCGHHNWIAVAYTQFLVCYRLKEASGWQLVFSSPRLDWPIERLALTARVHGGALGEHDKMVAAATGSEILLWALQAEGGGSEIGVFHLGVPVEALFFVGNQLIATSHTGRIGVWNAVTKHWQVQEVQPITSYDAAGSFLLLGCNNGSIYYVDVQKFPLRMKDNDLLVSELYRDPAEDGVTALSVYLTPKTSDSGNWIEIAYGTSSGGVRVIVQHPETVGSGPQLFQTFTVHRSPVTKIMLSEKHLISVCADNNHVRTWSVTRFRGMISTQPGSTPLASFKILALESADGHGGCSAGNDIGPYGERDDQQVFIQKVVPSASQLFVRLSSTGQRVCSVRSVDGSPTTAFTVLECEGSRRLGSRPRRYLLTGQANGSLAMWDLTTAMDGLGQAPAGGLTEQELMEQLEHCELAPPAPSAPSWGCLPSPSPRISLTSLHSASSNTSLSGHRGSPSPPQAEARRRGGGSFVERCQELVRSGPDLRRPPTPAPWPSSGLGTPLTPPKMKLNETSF
inactive: erlotinib -0.005 | [1] -0.064 | [2] 0.058 | [3] 0.004 | [4] 0.011 | [5] 0.01 | [6] -0.018 | [7] 0.076 | [8] 0.189 | IRAK-1-4 Inhibitor I 0.022
